Test results: PubChem BioAssay AID2061304 (National Center for Advancing Translational Sciences (NCATS), 2025)
Results filed as inconclusive are left out. The source made the active and inactive calls. Calls follow the shape of the dose curve; as a rule, active = well fitted inhibition curve with a large enough effect; inconclusive = small, poorly fitted or top-dose-only effect; inactive = flat fitted curve, though single readings scatter. Square brackets hold non-standard residues; d marks the D form. Peptide text beside a SMILES is read from it. * marks the point of attachment. Dolaproine = CO[C@@H]([C@@H]1CCCN1)[C@@H](C)C(=O)O; Dil = CC[C@H](C)[C@H](NC)[C@@H](CC(=O)O)OC; NMe2Val = CC(C)[C@@H](C(=O)*)N(C)C; X1 = C[C@@H](N*)[C@@H](O)c1ccccc1; NMeV = CN[C@H](C(=O)O)C(C)C

Test: Identification of antibody-drug conjugate (ADC) payloads which are substrates of ATP-binding cassette drug efflux transporters: ABCB1-HeLa-KB-8-5-11 cell line
Settings: KB-8-5-11 (P-gp overexpressing HeLa) viability, CellTiter-Glo, 48 h
Description: Antibody-drug conjugates (ADCs) feature an antibody recognizing a specific protein joined to a potent toxic payload. Numerous antibody-drug conjugates have received FDA approval; however, clinical resistance arises. Resistance mechanisms include decreased expression or mutation of the antibody target, impaired payload release, or increased expression of ATP-binding cassette (ABC) efflux transporters associated with multidrug resistance. We therefore sought to characterize the interaction of ABC multidrug transporters with ADC payloads. We performed a high-throughput screen with 27 common ADC payloads using cells lines expressing ABC transporters P-glycoprotein (P-gp, encoded by ABCB1) or ABCG2 (encoded by ABCG2). Confirmatory assays were also performed using cells transfected to express P-gp, ABCG2, or MRP1 (encoded by ABCC1). Several commonly used ADC payloads were substrates of P-gp, including calicheamicin gamma1, monomethyl auristatin E, DM1, and DM4. All the pyrrolobenzodiazepines tested - SJG136, SGD-1882, SG2057, and SG3199 - were substrates of P-gp, ABCG2, and MRP1. […] These findings highlight the risk of transporter-mediated resistance with certain ADC payloads and underscore the importance of selecting payloads that evade ABC transporter recognition in future ADC development.
HEK-293 cells were transfected with empty vector (pcDNA) or vector containing the human ABCB1 (MDR-19), ABCG2 (R-5), or ABCC1 gene (MRP1) and were maintained in EMEM with 2 mg/mL G418 added to maintain transporter expression. The HeLa derivative KB-3-1 and the P-gp overexpressing KB-8-5-11 subline were maintained in DMEM; KB-8-5-11 additionally received 100 ng/mL colchicine. H460 parental cells were obtained from the Division of Cancer Treatment and Diagnosis Tumor Repository, National Cancer Institute at Frederick, MD and were cultured in RPMI. The ABCG2 expressing subline H460 MX20 was generated by selecting H460 cells in 20 nM mitoxantrone. Media in all cases was supplemented with 10% FBS and 1% penicillin-streptomycin. We explored 27 common ADC payloads, in two orthogonal, paired cell line sets-a drug selected and transfected set for each transporter--to identify substrates of the ABC transporters P-gp and ABCG2. Compounds were sourced from Levena Biopharma (San Diego, CA), Selleck Chem (Houston, TX), ChemieTek (Indianapolis, IN), or Microsource Discovery Systems (Gaylordsville, CT). Screening was performed as previously described. Briefly, cells were plated at a density of 500 cells/well in 1536 well plates with compounds added using a 1536-head pin tool (Kalypsys, San Diego CA). Cells were incubated with cytotoxic drugs and processed with CellTiter Glo reagent (Promega, Madison, WI) to determine viability after 48 hours. P-gp substrates were identified by comparing compound activity between paired sets of low-expressing (sensitive) and over-expressing (resistant) cell lines.

Q: Which Potency does the source give for `COc1cc2cc(c1Cl)N(C)C(=O)C[C@H](OC(=O)C(C)C)[C@]1(C)O[C@H]1[C@H](C)[C@@H]1C[C@@](O)(NC(=O)O1)[C@H](OC)C=CC=C(C)C2` here?
A: Its Potency is 4.7 nM (active).

Q: With `CC[C@H](C)[C@@H]([C@@H](CC(=O)N1CCC[C@H]1[C@H](OC)[C@@H](C)C(=O)N[C@H](C)[C@@H](O)c1ccccc1)OC)N(C)C(=O)[C@@H](NC(=O)[C@@H](NC)C(C)C)C(C)C` (H-[NMeV]V[Dil][Dolaproine]-X1) as the compound, how does the Potency read?
A: Its Potency is 211 nM (active).

Q: Which Potency does the source give for `CC[C@H](C)[C@H](NC(=O)[C@H]1CCCCN1C)C(=O)N(C)[C@H](C[C@@H](OC(C)=O)c1nc(C(=O)O)cs1)C(C)C` here?
A: Its Potency is 4200 nM (active).

Q: Which Potency does the source give for `COc1cc2cc(c1Cl)N(C)C(=O)C[C@H](OC(=O)[C@H](C)N(C)C(=O)CCC(C)(C)S)[C@]1(C)OC1[C@H](C)C1C[C@@](O)(NC(=O)O1)[C@H](OC)/C=C/C=C(\C)C2` (some centres not stated) here?
A: Its Potency is 26.5 nM (active).

Q: For `CC[C@H](C)[C@@H]([C@@H](CC(=O)N1CCC[C@H]1[C@H](OC)[C@@H](C)C(=O)N[C@H](C)[C@@H](O)c1ccccc1)OC)N(C)C(=O)[C@@H](NC(=O)[C@H](C(C)C)N(C)C)C(C)C`, which Potency is on record?
A: The Potency was 52.9 nM (active).

Q: Which Potency does the source give for `COc1cccc2c1C(=O)c1c(O)c3c(c(O)c1C2=O)C[C@@](O)(C(=O)CO)CC3OC1CC(N2CCOC(OC)C2)C(O)C(C)O1` (some centres not stated) here?
A: Its Potency is 13.3 nM (active).

Q: Which Potency does the source give for `CC[C@H](C)[C@@H]([C@@H](CC(=O)N1CCC[C@H]1[C@H](OC)[C@@H](C)C(=O)N[C@@H](Cc1ccccc1)C(=O)O)OC)N(C)C(=O)[C@@H](NC(=O)[C@H](C(C)C)N(C)C)C(C)C` (NMe2Val-V[Dil][Dolaproine]F-OH) here?
A: The Potency was 265 nM (active).

Q: For `COc1cc2cc(c1Cl)N(C)C(=O)C[C@H](OC(=O)[C@H](C)N(C)C(=O)CCS)[C@]1(C)OC1[C@H](C)C1C[C@@](O)(NC(=O)O1)[C@H](OC)/C=C/C=C(\C)C2` (some centres not stated), which Potency is on record?
A: The Potency was 106 nM (active).

Q: Which Potency does the source give for `CC[C@H](C)[C@@H]1NC(=O)CNC(=O)[C@H]2Cc3c([nH]c4cc(O)ccc34)S(=O)C[C@H](NC(=O)CNC1=O)C(=O)N[C@@H](CC(N)=O)C(=O)N1C[C@H](O)C[C@H]1C(=O)N[C@@H]([C@@H](C)[C@@H](O)CO)C(=O)N2` (some centres not stated) here?
A: The Potency was 4720 nM (active).

Q: For `CC[C@H](C)[C@H](NC(=O)[C@H]1CCCCN1C)C(=O)N(C)[C@H](C[C@@H](OC(C)=O)c1nc(C(=O)N[C@@H](Cc2ccccc2)C[C@H](C)C(=O)O)cs1)C(C)C`, which Potency is on record?
A: The Potency was 10.6 nM (active).

Q: With `CC[C@@]1(O)C(=O)OCc2c1cc1n(c2=O)Cc2cc3ccccc3nc2-1` as the compound, how does the Potency read?
A: The Potency was 334 nM (active).

Q: For `COc1cc2cc(C(=O)N3C[C@@H](CCl)c4c3cc(O)c3ccccc43)[nH]c2c(OC)c1OC`, which Potency is on record?
A: The Potency was 1.3 nM (active).
